Screening data (PubChem)
PPC-1+TRAIL kill = PPC-1 cancer cell killing with TRAIL present; PPC-1 cells + TRAIL, ATPLite viability luminescence; cell killing (% activity), % at 4 µM or 5 µM; actives 0.41% (n = 220,000);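 active = cell killing above 50% in the first pass at 4 µM, then a duplicate retest at 5 µM averaging 50% or more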
C8 TRAIL sens = sensitizes caspase-8 expressing cells to TRAIL; AID 624354; NB7+C8 cells + TRAIL, ATPlite viability luminescence; inhibition (viability loss, TRAIL sensitization), % at 10 µM; actives 1% (n = 360,000);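 active = compounds causing at least 50% loss of cell viability in the single-dose screen, relative to plate controls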
KKLEB cytotox = counter-screen for CF NF-kB inhibitors: cytotoxicity; KKLEB CF airway cells viability, ATPlite luminescence, overnight; hits give low values; cells stimulated with P. aeruginosa culture filtrate; actives 0.36% (n = 360,000); activity change (cytotoxicity), % at 5 µM;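 active = corrected activity change at or below -50% at 5 µM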
CF NFkB inh = inhibitors of cystic fibrosis induced NF-kB. KKLEB NF-kB-GFP reporter, PAF-induced, GFP fluorescence overnight. actives 0.86% (n = 360,000). inhibition, % at 5 µM;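 active = at least 50% inhibition at 5 µM, scaled per plate between neutral and stimulator controls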;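 note: PAF is a Pseudomonas aeruginosa culture filtrate used as stimulus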
HIF-2a inh = blocks HIF-2a reporter activity. inhibition, % at 18.8 µM. actives 0.72% (n = 360,000). AID 624352. 786-0 RCC cells HIF-2a reporter, luciferase luminescence, overnight;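 active = inhibition of the luminescence signal of 40% or more relative to plate controls, in a single-dose primary screen at 18.75 µM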
Peg3 promoter = reduces Peg3 promoter-driven luciferase expression in HeLa | HeLa PEG-Prom luciferase reporter, luminescence, overnight | inhibition, % at 20 µM | actives 1.7% (n = 360,000) | AID 588405;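 active = inhibition of at least 50% at 20 µM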
Numbers stand for hits; i = inactive; nt = not tested or not shown. Only some compounds are listed: those with a hit (about 3.1% of all), similar ones and a draw of the others.

SMILES | PPC-1+TRAIL kill | C8 TRAIL sens | KKLEB cytotox | CF NFkB inh | HIF-2a inh | Peg3 promoter
CCCC(=O)Nc1nc2ccc(NC(=O)c3ccccc3F)cc2s1 | i | i | i | i | i | i
COc1ccc(C(=O)c2cc([N+](=O)[O-])ccc2N2CCOCC2)cc1 | i | i | i | 59.5 | i | i
Cc1cc(C)c(CN2CCN(C(=O)Cn3cnc(C(=O)Nc4ccc(C)c(C)c4)n3)CC2)c(C)c1 | nt | i | -69.4 | i | i | 86.3
CCOc1ccc(OCc2cccc(C(=O)Nc3ccc(CN4CCCCC4)cc3)c2)cc1 | i | i | i | i | i | 50.1
CC1Sc2ccc(C(=O)N(CCc3ccccc3)Cc3ccccc3)cc2NC1=O (stereo not drawn) | nt | i | i | i | i | i
CC(C)NC(=O)c1cc(C2CCCCN2C(=O)c2cc(C(C)(C)C)nn2C)on1 (stereo not drawn) | nt | i | i | i | i | i
CCN(CC)S(=O)(=O)c1ccc(C)c(C)c1 | i | i | i | i | i | i
Cc1ccc2nc(NC(=O)c3ccccc3F)sc2c1 | nt | 58 | i | i | i | i
O=C(O)C1C2CCCCC2=C2CCCCC2C1C(=O)Nc1nccs1 (stereo not drawn) | nt | i | i | i | i | i
COc1ccc(Nc2ncc(C(=O)N3CCN(c4ccc(F)cc4)CC3)c3ccccc23)cc1 | i | i | i | i | i | 59
OC[C@H]1O[C@@H](c2nc(-c3ccccc3Br)no2)[C@H](O)[C@@H](O)[C@H]1O | nt | i | i | i | i | i
Cc1cccc(-c2cnc(C(O)c3ccc(-c4ccccc4)cc3)[nH]2)c1 (stereo not drawn) | nt | i | i | i | i | i
C(=C\c1ccco1)/c1ccc2ccccc2n1 | i | i | i | i | i | i
O=C(O)[C@@H](O)[C@H](O)C(=O)O | nt | i | -61 | i | i | i
O=C(NC(=S)Nc1nc2ccc(F)cc2s1)c1ccco1 | i | 86.3 | -70.8 | i | i | i
COc1ccc(C2(c3ccc(OC)cc3)NC(=O)N(CC(=O)Nc3ccccc3C(F)(F)F)C2=O)cc1 | nt | i | i | i | i | i
COc1ccc(OC(=O)N2CCOCC2)cc1 | nt | i | i | i | i | i
O=C(NC(Nc1nc2ccc([N+](=O)[O-])cc2s1)(C(F)(F)F)C(F)(F)F)c1cccnc1 | i | i | i | 54.9 | i | i
CCN(CC)CC(C)(C)C(=O)/C=C/c1ccc(/C=C/C(=O)C(C)(C)CN(CC)CC)cc1 | nt | 92.0 | -65.5 | 91.6 | 91.3 | 102.2
O=C(O)[C@H]1CCCC[C@H]1C(=O)Nc1ccc(S(=O)(=O)N2CCOCC2)cc1 | nt | i | i | i | i | i
O=S(=O)(Nc1cc(Sc2ncn[nH]2)c(O)c2ccccc12)c1ccccc1 | i | i | i | 79 | i | i
Cc1ccc2nc(-c3cc(N)cc(N)c3)oc2c1 | i | 76 | i | i | 62 | i
O=C(C[C@H]1C/C=C\C[C@H](NC(=O)OCC2c3ccccc3-c3ccccc32)C(=O)O[C@H](c2ccccc2)CNC1=O)N[C@H](CO)Cc1ccccc1 | nt | 85 | -96 | 86 | i | 87
O=C(O)[C@H](O)[C@@H](O)C(=O)O | nt | i | i | i | i | i
CCC(C)(C)C1CCC2(CC1)NC(=O)N(CC(=O)N1CCN(C(=O)c3ccco3)CC1)C2=O (stereo not drawn) | nt | i | i | i | i | i
SMILES | PPC-1+TRAIL kill | C8 TRAIL sens | KKLEB cytotox | CF NFkB inh | HIF-2a inh | Peg3 promoter
O=C1c2ccccc2C(O)(c2ccccc2)N1c1ccc([N+](=O)[O-])cc1Cl (stereo not drawn) | nt | i | i | i | i | i
CC(C)C[C@H]1CN(CCCC[C@H]2CNC(=O)C(=O)N2CC2CCCCC2)C(=O)C(=O)N1Cc1ccccc1 | nt | i | nt | nt | i | nt
CCOC(=O)CNC(=O)C(CC(N)=O)NC(=O)OC(C)(C)C (stereo not drawn) | i | i | i | i | i | i
c1cc(SC2CCCCC2)cc(-c2nc3cnccn3c2NC2CCCCC2)c1 | nt | i | -55 | 73 | i | 95
CC(C)[C@H](NC(=O)[C@@H]1CSC2c3ccccc3C(=O)N21)C(=O)NCc1ccncc1 (stereo partly drawn) | nt | i | i | i | i | i
CCOC(=O)CSc1nc2ccc(C)cc2cc1C#N | i | i | i | i | i | i
O=C(Nc1ccccn1)c1ccc(-c2ccccc2)cc1 | nt | 82 | -55 | i | i | i
CC(=O)c1ccc(N2CCN(c3ccc4cc(S(=O)(=O)N5CCC(C)CC5)ccc4n3)CC2)cc1 | nt | 60 | i | i | i | i
Cc1cc(C)c(C(=O)N2CCC(N3CCC(C(=O)NC(C)C)CC3)CC2)o1 | nt | i | i | i | i | i
Cc1nc2cc(NC(=O)c3ccc(S(=O)(=O)N(C)c4ccccc4)cc3)ccc2o1 | nt | i | i | i | i | i
COc1ccc(-c2oc(NC(=O)CCl)c(C#N)c2-c2ccc(OC)cc2)cc1 | i | i | i | i | i | 102
Nc1nsc2ccccc12 | i | i | i | i | i | 51
CC(NC(=O)C1CCN(Cc2ccc(Oc3ccccc3)cc2)CC1)c1cccc2ccccc12 (stereo not drawn) | nt | i | i | i | i | i
CCCCCCCC(=O)OCC(O)CO (stereo not drawn) | i | i | -60 | i | i | i
Cn1c(COc2ccccc2O)[n+](C)c2ccccc21 | nt | i | i | i | i | i
CC(C)c1onc(C(=O)N2CCN(C(c3ccccc3)c3ccccc3)CC2)c1[N+](=O)[O-] | i | 91 | i | 50 | i | i
CCC(C)NC(=O)c1c(N)n(/N=C/c2ccccn2)c2nc3ccccc3nc12 (stereo not drawn) | i | i | i | i | i | i
COc1cc(/C=N/NC(=O)COc2ccc(C)cc2)ccc1OC(=O)c1cccs1 | i | 56.5 | i | i | i | i
Cc1cn([C@H]2C[C@H](O)[C@@H](CCC(=O)NCCc3cccs3)O2)c(=O)[nH]c1=O | nt | i | i | i | i | i
O=C(Nc1nc2ccc(F)cc2s1)c1ccc([N+](=O)[O-])o1 | nt | i | -61.9 | 81.0 | i | 67.3
Cn1c2c(c(=O)n(C)c1=O)C(C(F)(F)F)(C(F)(F)F)N=C(CCC1CCCCC1)N2 | i | i | i | i | i | 58
Cc1ccc2c(c1)Cc1nc3ccccc3nc1-2 | i | 59 | i | i | i | i
CN(C)CCCN(C(=O)c1ccc2c(c1)CCCC2)c1nc2cc3c(cc2s1)OCO3 | nt | i | i | i | i | 57
O=C(NCCCN1CCCC1=O)c1cccc(NS(=O)(=O)c2ccccc2)c1 | nt | i | i | i | i | i
C=CCC[C@H](Cc1ccc(F)cc1)C(=O)OC[C@H](Cc1c[nH]c2ccccc12)NC(=O)[C@@H](CC=C)CC(=O)N(CCO)Cc1ccccc1 | nt | i | i | i | i | 54
COc1cc(OC)c2c(-c3ccccc3)cc(=O)oc2c1C(CCN1CCCCC1)c1ccc(N(C)C)cc1 (stereo not drawn) | i | i | i | i | i | 65
